From ChEMBL document CHEMBL3988442, “University of Dundee, Small-Polar-MMV Screening Library” (2021) come the findings set out here.

Among all 69,000 compounds or so, about 1,000 (1.4%) showed an effect of 50% or more. The list comes from a sample in which strong results are over-represented; it also holds similar structures and randomly drawn compounds.

This assay concerns Leishmania donovani. As to the kind of experiment: Leishmania intramacrophage assay. Also on record: scale not given: in the data most compounds retested in dose-response had high values. The class given is functional, organism-based.

Turning to `Cc1nc(CN(C)C2CCN(CCc3cnn(C)c3)C2)no1` (configuration not stated), the “Percent Effect” value (30 µM) is 5.885%.

Take `COc1ccc(CCN2CCCC(Cn3nc(C)nc3C)C2)cc1` (configuration not stated): the “Percent Effect” value (30 µM, 30.03 µM) turned out to be 18.76%.

Regarding `Cc1nc(CN(C)C2CCN(CCc3ccc4c(c3)CCO4)C2)no1` (configuration not stated), where the note is “30 µM”, the “Percent Effect” value worked out at 14.02%.

Turning to `Cc1noc(CN(C)CC2CCN(CCO)CC2)n1`, the “Percent Effect” value (30.3 µM, […]) is reported as 19.09%.

`CCc1nc(CN(C)C2CCN(CCc3ccncc3)C2)no1` (configuration not stated): the “Percent Effect” value (30.3 µM, […]) worked out at 23.01%.

For `Cc1nc(C)n(CC2CCCN(CCc3ccccc3)C2)n1` (configuration not stated), under “30 µM”, the “Percent Effect” value turned out to be 25.36%.

On to `O=C(CCOc1ccccc1)NS(=O)(=O)Cc1ccccc1`, for which the “Percent Effect” value (30.3 µM, […]) is 8.588%.

For the molecule `CCO[C@H]1CC[C@H]2[C@H]1OCCN2C(=O)CC1=CCCCC1`, the “Percent Effect” value (30.3 µM, […]) is on record as 2.273%.

For `Cn1cnc(S(=O)(=O)N2CCCC2)c1Cl`, for the setting “30 µM, 30.03 µM”, the “Percent Effect” value worked out at 14.79%.

Take `O=C(NCCc1cccc(F)c1)c1nc2c(s1)CCCN2C(=O)C1CC1`: the “Percent Effect” value (30.3 µM, […]) is 44.4%.

Turning to `CCN(Cc1ccoc1)C(C(N)=O)c1cccc(Br)c1` (configuration not stated), for the setting “30.3 µM, […]”, the “Percent Effect” value is 23.25%.

For the molecule `CN(c1ncc(S(N)(=O)=O)s1)C1CCC1`, the “Percent Effect” value (30.3 µM, […]) is listed as 27.02%.

`CN(c1ncc(S(N)(=O)=O)s1)C1CCc2ccccc2C1` (configuration not stated): the “Percent Effect” value (30.3 µM, […]) is recorded as 53.12%.

With `CN(c1ncc(S(N)(=O)=O)s1)C1CCc2ccccc21` (configuration not stated), the “Percent Effect” value (30.3 µM, […]) was determined as 21.68%.

Regarding `O=C(NC1CCC1)C1=NOC2(CCN(Cc3ccccc3)C2)C1` (configuration not stated), the “Percent Effect” value (30.3 µM, […]) came to 18.41%.

`CNC(=O)CN1CCOCC2(C1)CN(C(=O)CC(C)C)CCO2.O=C(O)C(F)(F)F` (configuration not stated): the “Percent Effect” value (30.3 µM, […]) is listed as 52.6%.

Regarding `CNC(=O)CN1CCOCC2(C1)CN(C(=O)C(C)C)CCO2.O=C(O)C(F)(F)F` (configuration not stated), for the setting “30.3 µM, […]”, the “Percent Effect” value is given as -36.06%.

`CCCC(=O)N1CCOC2(COCCN(CC(=O)NC)C2)C1.O=C(O)C(F)(F)F` (configuration not stated): the “Percent Effect” value (30.3 µM, […]) is on record as -9.456%.

Regarding `NCCc1n[nH]c(=O)n1-c1cccc2ccccc12`, the “Percent Effect” value (30.3 µM, […]) is -1.188%.

In the case of `COc1ccc2nnc(CCCC(=O)NCc3ccccc3F)n2n1`, where the note is “30.3 µM, […]”, the “Percent Effect” value came out at 59.63%.

As to `COc1ccc2nnc(CCCC(=O)NCc3ccccc3)n2n1`, the “Percent Effect” value (30.3 µM, […]) is -8.358%.

For the molecule `COc1ccc2nnc(CCCC(=O)NCc3ccccc3OC)n2n1`, the “Percent Effect” value (30.3 µM, […]) is given as -10.21%.

Turning to `Cn1nccc1CNC(=O)CCn1nc(C(F)(F)F)cc1C1CC1`, where the note is “30.3 µM, […]”, the “Percent Effect” value is given as -48.51%.

As for `CC(C)c1cc(=O)[nH]c(C(C)(C)N)n1.Cl`, the “Percent Effect” value (30.3 µM, […]) is recorded as -1.615%.

Take `CCCc1cc(=O)[nH]c(-n2nc(-c3cccs3)cc2N)n1`: the “Percent Effect” value (30.3 µM, […]) is on record as -5.205%.

Turning to `CCCc1cc(=O)[nH]c(-c2cccc(CN3CCCCCC3)c2)n1`, the “Percent Effect” value (30.3 µM, […]) is on record as -12.61%.

For the molecule `CC(=O)Nc1cc(C2CC2)nn1-c1nc(C)c(C)c(=O)[nH]1`, the “Percent Effect” value (30.3 µM, […]) is on record as -16.88%.

In the case of `CCc1c(C)nc(-n2nc(C3CC3)cc2NC(C)=O)[nH]c1=O`, the “Percent Effect” value (30.3 µM, […]) came out at 18.69%.

As for `Cc1cc(=O)[nH]c(-n2nc(-c3cccs3)cc2N)n1`, for the setting “30.3 µM, […]”, the “Percent Effect” value is recorded as -7.901%.

Turning to `Cc1cc(=O)[nH]c(-n2nc(C3CC3)cc2N)n1`, where the note is “30.3 µM, […]”, the “Percent Effect” value was found to be 77.1%.

With `Cc1cc(=O)[nH]c(-n2nc(-c3ccccc3)cc2N)n1`, the “Percent Effect” value (30.3 µM, […]) came out at 15.58%.

As to `Cc1nc(-n2nc(C3CC3)cc2NC(=O)C(C)C)[nH]c(=O)c1C`, the “Percent Effect” value (30.3 µM, […]) is reported as 15.32%.

Take `CC(NC(=O)CCc1nc(C(C)(C)C)no1)c1nnc2n1CCC2` (configuration not stated): where the note is “30.3 µM, […]”, the “Percent Effect” value came out at 10.79%.

As to `CNC(=O)CCS(=O)(=O)Cc1cc(Cl)c2c(c1)OCCO2`, the “Percent Effect” value (30 µM) was 6.265%.

`O=C(CN1CCC(C(=O)c2cc(F)ccc2F)CC1)NC1CC1`: the “Percent Effect” value (30.3 µM, […]) is 20.49%.

With `CNC(=O)C(NC(=O)CCc1cccc(OC2CCCC2)c1)C(C)C` (configuration not stated), the “Percent Effect” value (30.3 µM, […]) is on record as 1.65%.

With `Cc1nsc(C(=O)NCCCc2ccccc2)n1`, the “Percent Effect” value (30.3 µM, […]) is reported as 7.564%.

Consider `Cc1nc(C2CCCN2C(=O)Cn2cncn2)no1` (configuration not stated), for which, under “30 µM”, the “Percent Effect” value came out at 21.12%.

In the case of `CCOC(=O)c1sc2ccsc2c1CNC(=O)COC`, where the note is “30 µM”, the “Percent Effect” value was determined as 13.66%.

Take `O=C(NCC(O)c1ccoc1)Nc1cccs1` (configuration not stated): the “Percent Effect” value (30.3 µM, […]) was 10.34%.

Regarding `CCC(CC)(CCO)CNC(=O)c1ccon1`, the “Percent Effect” value (30.3 µM, […]) came to 7.917%.

For `CC(C)c1nn(C)c(N(C)C)c1CNCc1ccccc1CN(C)C`, the “Percent Effect” value (30 µM, 30.03 µM) worked out at 50.34%.

For the molecule `CC(C)c1nn(C)c(N(C)C)c1CNCc1ccccc1CO.Cl`, the “Percent Effect” value (30 µM) is given as 5.046%.

With `COCc1ccccc1CNCc1c(C(C)C)nn(C)c1N(C)C`, where the note is “30 µM”, the “Percent Effect” value stood at 21.29%.

Consider `O=C1N(C2CCCCC2)CCCC12CCN(S(=O)(=O)c1cccnc1)C2` (configuration not stated), for which the “Percent Effect” value (30.3 µM, […]) is listed as 18%.

In the case of `COCCNC(=O)[C@H]1C[C@@H]2CCN(CCc3ccccc3)C[C@H]2O1.O=C(O)C(F)(F)F`, the “Percent Effect” value (30.3 µM, […]) amounted to 57.9%.

Regarding `CC(C)NC(=O)[C@@H]1C[C@@H]2CCN(Cc3ccoc3)C[C@H]2O1.O=C(O)C(F)(F)F`, where the note is “30.3 µM, […]”, the “Percent Effect” value is 11.62%.

With `O=C(NC1CCC1)[C@@H]1C[C@@H]2CCN(CCc3ccccc3)C[C@H]2O1.O=C(O)C(F)(F)F`, under “30.3 µM, […]”, the “Percent Effect” value is -19.62%.

Regarding `CNC(=O)[C@H]1C[C@@H]2CN(Cc3ccccc3)C[C@H]1O2.O=C(O)C(F)(F)F`, the “Percent Effect” value (30.3 µM, […]) amounted to 55.32%.

With `CNC(=O)[C@H]1C[C@@H]2CCN(CCc3ccccc3)C[C@@H]2O1.O=C(O)C(F)(F)F`, for the setting “30.3 µM, […]”, the “Percent Effect” value was 53.78%.

`O=C(NC1CC1)[C@@H]1C[C@@H]2CCN(Cc3ccoc3)C[C@@H]2O1.O=C(O)C(F)(F)F`: under “30.3 µM, […]”, the “Percent Effect” value is reported as 29.69%.

Take `COCCNC(=O)[C@H]1C[C@@H]2CCN(CCc3ccccc3)C[C@@H]2O1.O=C(O)C(F)(F)F`: the “Percent Effect” value (30.3 µM, […]) is 34.91%.

On to `CNC(=O)[C@H]1C[C@@H]2CN(Cc3ccc(C)cc3)C[C@H]1O2.O=C(O)C(F)(F)F`, for which the “Percent Effect” value (30.3 µM, […]) came to 47.12%.

Regarding `O=C(NC1CC1)[C@H]1C[C@@H]2CCN(CCc3ccccc3)C[C@H]2O1.O=C(O)C(F)(F)F`, the “Percent Effect” value (30 µM, 30.03 µM) is listed as 7.043%.

`O=C(NC1CCCC1)[C@@H]1C[C@@H]2CCN(Cc3ccoc3)C[C@H]2O1.O=C(O)C(F)(F)F`: the “Percent Effect” value (30.3 µM, […]) stood at 62.18%.

`CNC(=O)[C@H]1C[C@@H]2CN(Cc3cccc(C)c3)C[C@H]1O2.O=C(O)C(F)(F)F`: the “Percent Effect” value (30.3 µM, […]) worked out at 36.09%.

As to `O=C(NCC1CC1)[C@H]1C[C@@H]2CCN(CCc3ccccc3)C[C@H]2O1.O=C(O)C(F)(F)F`, the “Percent Effect” value (30.3 µM, […]) was -22.31%.
